This is a sample that favours compounds with a hit; in the whole collection about 6% have one here.
D1 PAM: Potentiators of Human D1 Dopamine Receptor: qHTS; D(1A) dopamine receptor (Homo sapiens), P21728; HEK293 TREx D1 cells, calcium flux, dopamine EC20 potentiation; potentiation, % at 10 µM; actives 0.036% (n = 360,000); in the data active = potentiation above about 30%; also: 0% is about no effect
Target sequence (P21728 whole entry, looked up): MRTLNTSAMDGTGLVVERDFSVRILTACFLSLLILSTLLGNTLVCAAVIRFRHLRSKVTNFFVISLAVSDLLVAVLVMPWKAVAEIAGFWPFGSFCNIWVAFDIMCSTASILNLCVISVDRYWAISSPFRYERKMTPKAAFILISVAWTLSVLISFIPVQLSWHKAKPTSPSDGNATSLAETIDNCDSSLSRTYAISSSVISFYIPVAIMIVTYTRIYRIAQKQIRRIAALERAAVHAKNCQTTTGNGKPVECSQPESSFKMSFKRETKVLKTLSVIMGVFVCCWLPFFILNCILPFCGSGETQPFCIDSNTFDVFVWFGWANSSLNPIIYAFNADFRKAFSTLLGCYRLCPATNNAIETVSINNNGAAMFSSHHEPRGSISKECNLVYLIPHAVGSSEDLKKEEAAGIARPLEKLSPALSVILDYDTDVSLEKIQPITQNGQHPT
D1 ag: Allosteric Agonists of the Human D1 Dopamine Receptor: qHTS. D(1A) dopamine receptor (Homo sapiens), P21728. HEK293 T-REx D1 cells, calcium flux, agonist mode. activation, % at 2 µM. actives 1% (n = 360,000). AID 504660, 2011; in the data active = activation above about 30%; also: 0% is about no effect
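Agonism was scored from calcium flux recorded over 180 s (1 read/s) after pintool compound addition, following a 10-cycle baseline. Cells were inducible force-coupled HEK293 TREx D1, plated overnight at 30 C and loaded with no-wash calcium dye.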
D3 ag: qHTS of D3 Dopamine Receptor Agonist: qHTS; D(3) dopamine receptor (Homo sapiens), P35462; D3R DiscoveRx beta-arrestin cells, luminescence, 90 min; actives 0.58% (n = 410,000); max activation, %; in the data active = max activation above about 30%; also: 0% is about no effect
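Cells at 1500/well, incubated overnight, then treated with pinned compounds (dopamine as control) for 90 min at 37 degrees C. DiscoveRx reagent added for 30 - 60 minutes at room temperature; luminescence read.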
DRD3 antagonist: qHTS of D3 Dopamine Receptor Antagonist: qHTS; actives 2.5% (n = 360,000); D3R cells, DiscoveRx beta-arrestin luminescence, antagonist mode; stronger effect = lower value; D(3) dopamine receptor (Homo sapiens), P35462; max response, negative = inhibition, %; in the data active = max response below about -50%; inconclusive = no clear call, values can overlap the other calls; also: % is scaled to controls: 0 for no effect and ±100 for the full control effect
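Cells plated overnight at 1500 cells/well, then exposed to library compounds with dopamine controls for 90 minutes at 37 degrees C. DiscoveRx reagent added for 30–60 minutes at room temperature; luminescence read, quantitative HTS format.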
D1 antagonist: Antagonist of Human D 1 Dopamine Receptor: qHTS. actives 3.2% (n = 360,000). HEK293 TREx D1 cells, calcium flux, dopamine EC80; stronger effect = lower value. activity change, negative = inhibition, % at 10 µM; in the data active = activity change below about -30%; also: % is scaled to controls: 0 for no effect and ±100 for the full control effect
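Inducible Hek293 Trex D1 cells (tetracycline, overnight, 30 C). Calcium dye 30–90 min RT. Antagonist mode: EC80 dopamine added after 180 s compound read.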
An asterisk follows results filed as active; ? = inconclusive; nt = no result given; ! = not confirmed by another sample.

SMILES	D1 PAM	D1 ag	D3 ag	DRD3 antagonist	D1 antagonist
Cc1ccc(OCc2nnc(SCC(=O)c3cccs3)n2-c2ccccc2)cc1C	-3	15	0	-53*	28
COc1ccc(NC(=O)c2c(NC(=O)COc3ccccc3)sc3c2CCCCC3)cc1	3	-1	-8	nt	-37*
COc1ccc(N2CCN(CCCNC(=O)c3nnc(Cc4ccc(F)cc4)o3)CC2)cc1	1	0	-4	nt	4
Cc1cccc(C)c1NC(=O)COC(=O)c1c2c(nc3ccccc13)/C(=C\c1ccc3c(c1)OCO3)CCC2	-5	94*	7	-58*	-33*
COc1ccccc1-c1cccc(-c2nc(C(=O)Nc3nccs3)cc3c2[C@@H](CCO)N(C(C)=O)C3)c1	nt	nt	-13	20	nt
CCN(CC)CCNC(=O)c1c(C)n(-c2ccccc2)c2cc(Br)c(OC)cc12	-2	18	-2	-65*	4
Cc1cc(-c2ccc(N=Nc3ccc4c(S(=O)(=O)O)cc(S(=O)(=O)O)c(N)c4c3O)c(C)c2)ccc1N=Nc1ccc2c(S(=O)(=O)O)cc(S(=O)(=O)O)c(N)c2c1O	nt	nt	-9	nt	nt
COc1cccc(CNC(=O)Cn2c(=O)oc3cc(S(=O)(=O)N4CCCCCC4)ccc32)c1	-2	8	-13	nt	-13
CC(=O)NS(=O)(=O)c1cccnc1Nc1cccc(Cl)c1C	-2	1	-2	-11	-33*
NC1=NC(=Nc2ccc(S(=O)(=O)N3CCOCC3)cc2)c2ccccc21	-3	4	-1	10	-33*
Cc1ccccc1CCN(C(=O)CN1C(=O)c2ccccc2S1(=O)=O)C(C(=O)NCC1CCCO1)c1ccncc1 (centres undefined)	0	1	-22	-21	-12
CCOC(=O)C(Cc1ccccc1)NS(=O)(=O)c1ccc(NC(C)=O)cc1 (centres undefined)	-4	1	1	-22	-31*
Cc1ccc(Cn2c(CN3CCC(C(=O)NCc4cccnc4)CC3)cc3ccccc32)cc1	0	2	-1	nt	1
O=C(C1CCC(Cn2c(=O)c3sccc3n(Cc3ccccc3F)c2=O)CC1)N1CCOCC1 (centres undefined)	-2	1	7	nt	-5
CCc1c(-c2ccccc2)[n+](=O)c2c(n1[O-])CCC2	-4	3	3	24	12
Cc1cccc(C)c1NC(=O)CN(C)C(=O)[C@H](C)NC(=O)c1ccco1	7	4	-5	-14	-80*
Cc1ccc2nc(N(CCN(C)C)C(=O)c3ccc4ccccc4c3)sc2c1	-16	2	-13	-9	-15
CN1CCN(C(=O)C23CCC(C)(c4nc5ccccc5nc42)C3(C)C)CC1 (centres undefined)	3	2	-8	-51*	7
CCOc1cccc(CN2CCN(c3cccc(C(F)(F)F)c3)CC2)c1O	-4	3	-60	-96*	2
COc1cccc(N2CCN(C(=O)c3cc(C)oc3C)CC2)c1	-1	1	-8	-13	-43*
COC(=O)Cn1c(CCS(=O)(=O)c2ccc(C)cc2)nc2ccccc21	0	-2	0	-101*	0
O=C(COC(=O)Cn1nc(-c2ccccc2)oc1=O)Nc1ccc(F)cc1	-5	3	1	-1	-34*
O=C(OCc1nnc(-c2ccccc2)o1)c1ccc(S(=O)(=O)NCc2ccco2)cc1	-7	0	-5	-78*	-8
O=C(COc1cc(Cl)c(Cl)cc1Cl)Nc1ccncc1	5	-1	-7	-20	-30*
COc1cc(-c2noc(C3CC(=O)N(c4cc(C)ccc4C)C3)n2)cc(OC)c1OC (centres undefined)	-5	1	2	nt	-15
SMILES	D1 PAM	D1 ag	D3 ag	DRD3 antagonist	D1 antagonist
O=C(CN1CCN(c2ccccc2F)CC1)c1ccc2cc[nH]c2c1	-8	5	-3	-63*	-26
CC(=O)c1cccc(NC(=O)c2cccc3c(-c4cccnc4)coc23)c1	nt	nt	-8	36	nt
COc1ccc(C(C)NC(=O)C23CC4CC(CC(C4)C2)C3)cc1OC (centres undefined)	12	0	3	-4	2
COc1ccc(NC(=O)C(Cl)=C(Cl)Cl)cn1	-5	1	7	6	-10
Cc1onc(-c2ccccc2)c1C(=O)N1CCCc2ccccc21	-2	2	-2	-10	1
Cc1ccc(NC2=C(Cl)C(=O)OC2OC(=O)c2ccco2)cc1C (centres undefined)	-8	8	19	8	-30*
Cc1csc(NC(=O)c2ccoc2C)n1	0	-3	3	16	25
COc1ccccc1CNC(=O)CCNS(=O)(=O)c1cc(Br)cnc1N	-3	1	4	-7	-14
Cc1ccc(-c2noc(CSc3nnc(Cc4ccccc4)n3-c3cccc(C)c3)n2)cc1	0	24	0	-9	-6
N#CC(=C1C=C(Br)C(=NO)C=C1Cl)c1cccc2ccccc12	nt	nt	11	0	nt
O=C(NCc1cccc(F)c1)c1cccc2c1C(=O)c1ccc(N3CCOCC3)cc1S2(=O)=O	nt	nt	56*	21	nt
O=C1[C@@H]2CSC(c3ccc(Cl)cc3)N2C(=O)N1c1ccccc1 (some centres undefined)	0	7	4	nt	-5
COc1cccc(CNC(=O)C(=O)NCC(c2ccc3c(c2)OCO3)N2CCOCC2)c1 (centres undefined)	-4	0	-11	nt	12
N=C(N)SCc1ccc(Cl)c2ccccc12	nt	nt	1	0	nt
CCCN1CCN(CCCNC(=O)c2ccc3c(c2)sc2nc(-c4ccc(C)cc4)cn23)CC1	-2	2	-16	nt	-30*
O=C(OCn1nnc2ccccc2c1=O)c1cc2ccccc2o1	-5	2	5	9	-32*
Cc1cc2oc(=O)cc(CN3CCC(C)CC3)c2cc1Cl	-7	1	-4	-52*	3
Cc1cccc(C)c1Nc1c(-c2ccccc2F)nc2cccc(C)n12	6	-3	-10	nt	9
CCCCN(C)Cc1cc(=O)oc2cc3c(cc12)CCCC3	3	3	-47	-91*	1
CN1CCCC(n2nc(Cc3ccc(Cl)cc3)c3ccccc3c2=O)CC1 (centres undefined)	nt	nt	-82	-54*	nt
COc1ccc(-c2cc([C@H]3[C@@H]4C=CCC[C@@]4(C)C(=O)N3Cc3ccccc3)ccc2F)cc1OC	0	4	-1	16	17
COc1ccc([C@H]2[C@@H]3C=CCC[C@@]3(C)C(=O)N2Cc2ccccc2)cc1Cl	5	2	-21	-55*	31
CSCCC(NS(=O)(=O)c1cccs1)C(=O)NCc1ccc(C)cc1 (centres undefined)	0	-2	-13	-1	-10
Cc1ccc(OCCC(=O)N(CCC(C)C)c2c(N)n(Cc3ccccc3)c(=O)[nH]c2=O)cc1	0	3	6	13	-9
C[C@@]12C(=O)N(c3cccc(F)c3)C(=O)N1[C@@H]1c3ccccc3OC[C@@H]1[C@H]2c1ccccc1	nt	nt	6	44	nt
Cc1cccc(NC(=O)CSc2nc(C)c(Cc3ccccc3)c(=O)[nH]2)c1C	-6	1	7	nt	-31*!
